Test results as given in PubChem BioAssay (EPA / NIEHS).
Several values for one entry are separate records, joined by “and”; a condition that tells them apart may be missing. Identical values can stand only once. Some compounds were tested as several samples or in several runs, with calls that do not always agree. Activity calls are given as the source filed them. How the source made its calls: active means hit-call score of the fitted dose curve at least 0.9, where 1 is the maximum; inactive means score below 0.9.

Assays:
[1] = ATG_M_32_CIS: Attagene CIS-FACTORIAL HepG2 Assay for M32 Transcription Factor (Internal Marker) (AID 2282949); conditions: HepG2 Attagene cis-factorial M32 reporter, mRNA; actives raise or lower the signal;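 further: background control marker of the multiplexed CIS panel rather than a real target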
In short: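 Using DMSO as baseline, bidirectional curve fits were applied to reporter mRNA signals. These came from transiently transfected HepG2 cells exposed for 24 h, with RNA analysed by RT-PCR, FAM primer extension, HpaI digestion and CE.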

[2] = ATG_M_06_CIS: Attagene CIS-FACTORIAL HepG2 Assay for M06 Transcription Factor (Internal Marker) (AID 2282950); conditions: HepG2 Attagene CIS-FACTORIAL M06 internal marker reporter; actives raise or lower the signal
In short: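 Cells (HepG2, transiently carrying cis-driven reporter units) receive chemical for 24 h before RNA isolation. Reporter cDNA is PCR-amplified, FAM-labelled by primer extension, HpaI-digested and sized on a capillary analyser.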

[3] = target: Hypoxia-inducible factor 1-alpha (Homo sapiens) (UniProt Q16665); assay: ATG_HIF1a_CIS: Attagene CIS-FACTORIAL HepG2 Assay for human Hypoxia Inducible Factor 1 (HIF1A) (AID 2282951); conditions: HepG2 Attagene cis-factorial HIF1a reporter transcription; actives raise or lower the signal
In short: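 Dosed 24 h, transfected HepG2 cells yielded total RNA whose reporter transcripts were RT-PCR-amplified and sized by capillary electrophoresis using fluorescent labelling; DMSO defined baseline, with gain and loss of signal both fitted.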

[4] = target: Hepatocyte nuclear factor 6 (Homo sapiens) (UniProt Q9UBC0); assay: ATG_HNF6_CIS: Attagene CIS-FACTORIAL HepG2 Assay for human Hepatocyte Nuclear Factor 6 (HNF6) (AID 2282952); conditions: HepG2 Attagene cis-factorial HNF6 reporter transcription; actives raise or lower the signal
In short: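 Twenty-four-hour chemical treatment of reporter-transfected HepG2 cells precedes RNA isolation, DNase-treated reverse transcription and PCR of reporter sequences. Labelled fragments are sized by capillary electrophoresis and fitted bidirectionally versus DMSO.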

[5] = target: Heat shock factor protein 1 (Homo sapiens) (UniProt Q00613); assay: ATG_HSE_CIS: Attagene CIS-FACTORIAL HepG2 Assay for human Heat Shock Transcription Factor 1 (HSE) (AID 2282953); conditions: HepG2 HSE cis-reporter, Attagene RNA transcription; actives raise or lower the signal
In short: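 Liver-derived HepG2 cells carry transiently introduced multiple reporter units governed by cis promoters. Reporter RNA measured 24 h post-dose through reverse transcription, PCR amplification, fluorescent labelling and capillary electrophoresis, normalised to DMSO.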

[6] = ATG_MRE_CIS: Attagene CIS-FACTORIAL HepG2 Assay for human Metal Responsive Element (MRE) (AID 2282954); conditions: HepG2 MRE cis-reporter transcription, Attagene multiplex; actives raise or lower the signal
In short: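 Multiplexed cis-reporter assay in human HepG2 liver cells, 24 h incubation with test chemical. Reporter transcripts measured by RT-PCR and capillary electrophoresis; values from bidirectional curve fitting versus DMSO.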

[7] = target: Paired box protein Pax-6 (Homo sapiens) (UniProt P26367); assay: ATG_Pax6_CIS: Attagene CIS-FACTORIAL HepG2 Assay for human Paired Box 6 (PAX6) (AID 2282956); conditions: HepG2 CIS-FACTORIAL PAX6 reporter transcription, RNA readout; actives raise or lower the signal
In short: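 Fluorescent RT-PCR products separated by capillary electrophoresis report PAX6-linked promoter mRNA in HepG2 cells 24 h post-dose. Curves fitted bidirectionally, DMSO as negative control.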

[8] = ATG_PXRE_CIS: Attagene CIS-FACTORIAL HepG2 Assay for human Pregnane X Receptor Element (PXRE) (AID 2282957); conditions: HepG2 Attagene CIS-FACTORIAL PXRE reporter, mRNA; actives raise or lower the signal
In short: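 Bidirectional activity, baselined to DMSO, derived from reporter mRNA fluorescence (RT-PCR plus capillary electrophoresis) in HepG2 cells bearing cis-promoter reporter units, 24 h exposure.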

[9] = ATG_RORE_CIS: Attagene CIS-FACTORIAL HepG2 Assay for human RAR-related Orphan Receptor Element (RORE) (AID 2282959); conditions: HepG2 Attagene cis-factorial RORE reporter, mRNA; actives raise or lower the signal
In short: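 Transiently transfected HepG2 reporter cells were treated 24 h. Reporter transcripts were detected by RT-PCR and capillary electrophoresis, with bidirectional fitting against DMSO.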

[10] = target: Transcription factor Sp1 (Homo sapiens) (UniProt P08047); assay: ATG_Sp1_CIS: Attagene CIS-FACTORIAL HepG2 Assay for human Specificity Protein 1 (Sp1) (AID 2282961); conditions: HepG2 Sp1 cis-reporter transcription, actives raise or lower the signal
In short: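 Endpoint reflects endogenous Sp1 transcriptional activity, not an exogenous fusion protein: HepG2 cells with transfected cis-regulated reporters, 24 h dosing, RT-PCR/capillary electrophoresis mRNA read-out, DMSO-normalised bidirectional fit.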

[11] = ATG_SREBP_CIS: Attagene CIS-FACTORIAL HepG2 Assay for human Sterol Regulatory Element Binding (SREBP) (AID 2282962); conditions: HepG2 Attagene cis-factorial SREBP reporter, mRNA; actives raise or lower the signal
In short: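 Endogenous factor activity is measured in HepG2 through multiplexed reporter units under cis-element control. Following a 24 h incubation, reporter transcripts are reverse-transcribed, PCR-amplified and sized by capillary electrophoresis; activity is fitted in both directions relative to DMSO.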

[12] = target: Signal transducer and activator of transcription 3 (Homo sapiens) (UniProt P40763); assay: ATG_STAT3_CIS: Attagene CIS-FACTORIAL HepG2 Assay for human Signal Transducer and Activator of Transcription 3 (STAT3) (AID 2282963); conditions: HepG2, Attagene cis-factorial STAT3 reporter transcription; actives raise or lower the signal
In short: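 Cis-factorial format: endogenous transcription factors in HepG2 drive transfected reporter units. After 24 h treatment, reporter RNA was reverse-transcribed, amplified, FAM-labelled and HpaI-digested before CE analysis; activity scored in both directions against DMSO.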

[13] = ATG_TA_CIS: Attagene CIS-FACTORIAL HepG2 Assay for human TA Basal Promoter (AID 2282964); conditions: HepG2 Attagene CIS-factorial TA basal promoter reporter; actives raise or lower the signal
In short: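 Background internal-marker endpoint from a 52-component HepG2 cis-reporter panel. Cells treated 24 h; reporter transcripts quantified via RT-PCR and CE fluorescence against DMSO baseline.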

[14] = ATG_TCF_b_cat_CIS: Attagene CIS-FACTORIAL HepG2 Assay for human T-Cell-Factor with beta-catenin (TCF/b-cat) (AID 2282965); conditions: HepG2 TCF/beta-catenin cis-reporter transcription, actives raise or lower the signal
In short: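 Measured: reporter mRNA in HepG2 transiently transfected with cis-promoter reporter units, 24 h after chemical addition. Fitting was bidirectional, DMSO as negative control.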

[15] = ATG_TAL_CIS: Attagene CIS-FACTORIAL HepG2 Assay for human TAL Basal Promoter (AID 2282966); conditions: HepG2 Attagene cis-factorial TAL promoter reporter; actives raise or lower the signal;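 further: background control endpoint measuring basal TAL promoter reporter mRNA not a specific factor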
In short: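 Human hepatoma HepG2 cells, transfected with promoter-regulated reporter units, were treated 24 h. Reporter transcript levels, measured through RT-PCR and capillary electrophoresis, were fitted for gain or loss relative to DMSO.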

[16] = ATG_TGFb_CIS: Attagene CIS-FACTORIAL HepG2 Assay for human Transforming Growth Factor (TGF) (AID 2282967); conditions: HepG2 Attagene CIS TGFb reporter, mRNA transcription; actives raise or lower the signal
In short: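 Liver HepG2 line, cis-factorial reporter panel, 24 h dosing. Quantitation: RT-PCR products labeled with 6-FAM, cut with HpaI, resolved by capillary electrophoresis; DMSO-referenced bidirectional analysis.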

[17] = ATG_PPRE_CIS: Attagene CIS-FACTORIAL HepG2 Assay for human Peroxisome Proliferator-activated Response Element (PPRE) (AID 2282958); conditions: HepG2 PPRE cis-element reporter, Attagene transcription factor profiling; actives raise or lower the signal
In short: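 Measured endpoint: PPRE-controlled reporter mRNA, detected by RT-PCR and capillary electrophoresis fluorescence, from transiently transfected HepG2 cells 24 h after dosing. Curves fitted in both directions using DMSO baseline.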

[18] = ATG_Sox_CIS: Attagene CIS-FACTORIAL HepG2 Assay for human SRY-box transcription factor (SOX) (AID 2282960); conditions: HepG2 Attagene cis-factorial SOX reporter, mRNA; actives raise or lower the signal
In short: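 Gain- or loss-of-signal endpoint, fitted bidirectionally with DMSO as negative control. Based on reporter mRNA from transfected HepG2 cells harvested 24 h post-treatment and quantified via RT-PCR and capillary electrophoresis.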

[19] = ATG_VDRE_CIS: Attagene CIS-FACTORIAL HepG2 Assay for human Vitamin D Receptor Element (VDRE) (AID 2282968); conditions: HepG2 VDRE cis-reporter transcription, actives raise or lower the signal
In short: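 Measures endogenous factor activity through cis-element-driven reporter transcripts in transiently transfected HepG2. Cells are treated 24 h; reporter mRNA is quantified by RT-PCR and capillary electrophoresis; fitting is bidirectional.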

[20] = ATG_PBREM_CIS: Attagene CIS-FACTORIAL HepG2 Assay for human Phenobarbital-responsive Enhancer Module (PBREM) (AID 2282955); conditions: HepG2 PBREM cis-reporter, Attagene multiplexed transcription; actives raise or lower the signal
In short: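 Transfected liver-derived HepG2 cells exposed 24 h; PBREM reporter transcript quantified via RT-PCR and capillary electrophoresis, with activity in either direction referenced to DMSO.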

Measured: AC50

Sequence of Paired box protein Pax-6 (Homo sapiens) (P26367 whole entry, looked up): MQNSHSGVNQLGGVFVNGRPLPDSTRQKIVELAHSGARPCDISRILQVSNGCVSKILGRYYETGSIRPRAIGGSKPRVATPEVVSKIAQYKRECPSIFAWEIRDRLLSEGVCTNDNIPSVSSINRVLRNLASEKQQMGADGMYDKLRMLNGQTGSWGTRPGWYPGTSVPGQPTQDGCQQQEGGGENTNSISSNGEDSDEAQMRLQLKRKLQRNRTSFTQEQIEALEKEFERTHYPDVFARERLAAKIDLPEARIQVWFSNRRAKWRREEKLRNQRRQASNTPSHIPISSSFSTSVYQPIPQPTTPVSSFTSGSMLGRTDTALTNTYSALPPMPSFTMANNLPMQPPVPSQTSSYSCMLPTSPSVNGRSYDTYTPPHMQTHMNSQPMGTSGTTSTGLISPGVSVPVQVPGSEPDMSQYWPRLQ
Sequence of Hepatocyte nuclear factor 6 (Homo sapiens) (Q9UBC0 whole entry, looked up, the tested form may be a part): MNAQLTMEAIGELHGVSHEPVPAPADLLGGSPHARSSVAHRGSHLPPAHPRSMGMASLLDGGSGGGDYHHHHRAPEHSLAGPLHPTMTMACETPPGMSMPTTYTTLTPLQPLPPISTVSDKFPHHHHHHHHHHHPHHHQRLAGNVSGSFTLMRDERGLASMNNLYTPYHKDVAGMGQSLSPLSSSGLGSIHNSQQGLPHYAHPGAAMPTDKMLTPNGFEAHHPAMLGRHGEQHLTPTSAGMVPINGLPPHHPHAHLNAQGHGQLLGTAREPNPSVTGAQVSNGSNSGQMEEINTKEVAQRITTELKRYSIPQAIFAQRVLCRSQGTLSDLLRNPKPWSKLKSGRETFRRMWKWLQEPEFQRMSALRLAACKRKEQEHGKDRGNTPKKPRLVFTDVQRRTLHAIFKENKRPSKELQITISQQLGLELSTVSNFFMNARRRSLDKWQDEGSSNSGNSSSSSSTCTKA
Sequence of Signal transducer and activator of transcription 3 (Homo sapiens) (P40763 whole entry, looked up): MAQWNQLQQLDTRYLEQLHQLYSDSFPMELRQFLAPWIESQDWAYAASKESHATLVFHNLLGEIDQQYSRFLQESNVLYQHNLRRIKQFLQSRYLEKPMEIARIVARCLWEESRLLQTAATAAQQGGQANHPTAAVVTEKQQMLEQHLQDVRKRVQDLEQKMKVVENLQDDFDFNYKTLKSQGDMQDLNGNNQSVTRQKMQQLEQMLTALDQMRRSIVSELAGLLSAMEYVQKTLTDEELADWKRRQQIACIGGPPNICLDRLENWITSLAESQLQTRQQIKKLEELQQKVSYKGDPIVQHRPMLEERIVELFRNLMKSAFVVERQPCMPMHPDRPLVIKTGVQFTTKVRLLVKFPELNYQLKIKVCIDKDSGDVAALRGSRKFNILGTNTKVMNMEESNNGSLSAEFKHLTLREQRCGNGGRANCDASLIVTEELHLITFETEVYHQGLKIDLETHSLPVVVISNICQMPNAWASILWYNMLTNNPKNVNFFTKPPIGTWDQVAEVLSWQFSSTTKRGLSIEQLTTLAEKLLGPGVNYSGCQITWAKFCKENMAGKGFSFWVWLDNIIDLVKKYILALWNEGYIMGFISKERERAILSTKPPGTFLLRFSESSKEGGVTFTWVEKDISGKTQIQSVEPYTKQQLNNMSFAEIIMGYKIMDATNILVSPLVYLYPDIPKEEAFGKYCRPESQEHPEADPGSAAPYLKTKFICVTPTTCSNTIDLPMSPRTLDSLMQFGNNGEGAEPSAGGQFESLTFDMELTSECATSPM
Sequence of Hypoxia-inducible factor 1-alpha (Homo sapiens) (Q16665 whole entry, looked up): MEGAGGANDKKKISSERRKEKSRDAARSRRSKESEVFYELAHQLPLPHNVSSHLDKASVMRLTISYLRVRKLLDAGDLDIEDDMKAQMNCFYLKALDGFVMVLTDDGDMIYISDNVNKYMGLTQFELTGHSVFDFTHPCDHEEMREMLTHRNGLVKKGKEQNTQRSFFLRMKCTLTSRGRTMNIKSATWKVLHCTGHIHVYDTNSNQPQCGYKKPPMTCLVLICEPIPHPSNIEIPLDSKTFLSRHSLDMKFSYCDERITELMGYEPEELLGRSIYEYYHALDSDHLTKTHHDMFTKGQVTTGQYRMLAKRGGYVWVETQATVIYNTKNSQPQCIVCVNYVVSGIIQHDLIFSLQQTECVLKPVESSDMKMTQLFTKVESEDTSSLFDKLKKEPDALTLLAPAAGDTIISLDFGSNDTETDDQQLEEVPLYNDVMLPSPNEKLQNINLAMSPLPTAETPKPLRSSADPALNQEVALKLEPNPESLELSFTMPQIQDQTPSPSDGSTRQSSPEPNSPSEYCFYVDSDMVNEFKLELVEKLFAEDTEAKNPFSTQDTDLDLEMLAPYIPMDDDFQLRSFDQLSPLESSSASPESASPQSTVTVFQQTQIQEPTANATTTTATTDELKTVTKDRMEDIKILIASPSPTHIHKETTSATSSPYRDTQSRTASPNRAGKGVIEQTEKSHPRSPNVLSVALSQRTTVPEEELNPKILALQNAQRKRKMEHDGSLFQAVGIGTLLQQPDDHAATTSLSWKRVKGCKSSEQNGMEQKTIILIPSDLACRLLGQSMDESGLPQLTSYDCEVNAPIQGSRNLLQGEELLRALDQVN
Sequence of Transcription factor Sp1 (Homo sapiens) (P08047 whole entry, looked up, the tested form may be a part): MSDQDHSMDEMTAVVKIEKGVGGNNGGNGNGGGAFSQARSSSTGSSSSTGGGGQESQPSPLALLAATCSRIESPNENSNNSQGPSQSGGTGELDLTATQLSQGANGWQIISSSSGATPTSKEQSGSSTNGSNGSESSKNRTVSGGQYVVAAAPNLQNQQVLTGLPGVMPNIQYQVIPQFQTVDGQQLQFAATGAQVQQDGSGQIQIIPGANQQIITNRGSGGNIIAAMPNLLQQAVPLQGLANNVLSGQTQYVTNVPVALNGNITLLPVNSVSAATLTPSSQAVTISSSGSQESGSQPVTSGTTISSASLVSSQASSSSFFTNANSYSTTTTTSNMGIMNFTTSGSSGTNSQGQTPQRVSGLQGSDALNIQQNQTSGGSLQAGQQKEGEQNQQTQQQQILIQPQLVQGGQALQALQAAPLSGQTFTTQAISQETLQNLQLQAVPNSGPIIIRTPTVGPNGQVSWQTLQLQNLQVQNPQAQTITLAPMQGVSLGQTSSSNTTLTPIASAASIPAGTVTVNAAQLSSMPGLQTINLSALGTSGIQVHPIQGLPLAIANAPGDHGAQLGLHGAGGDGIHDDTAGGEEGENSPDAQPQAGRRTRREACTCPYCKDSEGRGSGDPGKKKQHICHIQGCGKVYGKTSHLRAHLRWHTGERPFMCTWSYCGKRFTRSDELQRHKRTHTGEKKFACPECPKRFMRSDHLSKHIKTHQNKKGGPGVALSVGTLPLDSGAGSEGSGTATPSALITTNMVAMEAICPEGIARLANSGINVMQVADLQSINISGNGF
Sequence of Heat shock factor protein 1 (Homo sapiens) (Q00613 whole entry, looked up): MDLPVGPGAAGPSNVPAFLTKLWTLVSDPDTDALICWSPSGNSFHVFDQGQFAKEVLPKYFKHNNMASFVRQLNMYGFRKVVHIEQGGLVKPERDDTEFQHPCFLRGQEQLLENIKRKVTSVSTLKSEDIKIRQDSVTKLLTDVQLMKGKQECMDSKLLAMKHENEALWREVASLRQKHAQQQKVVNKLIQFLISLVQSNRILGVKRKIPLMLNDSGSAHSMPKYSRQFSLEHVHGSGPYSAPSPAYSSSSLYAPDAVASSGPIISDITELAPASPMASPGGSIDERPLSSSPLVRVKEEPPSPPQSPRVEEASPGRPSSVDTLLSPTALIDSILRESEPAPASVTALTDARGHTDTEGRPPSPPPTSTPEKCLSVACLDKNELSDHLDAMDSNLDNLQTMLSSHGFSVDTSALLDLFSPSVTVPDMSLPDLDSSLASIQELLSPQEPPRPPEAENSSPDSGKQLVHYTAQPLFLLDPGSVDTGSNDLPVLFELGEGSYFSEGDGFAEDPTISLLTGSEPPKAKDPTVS

CCCCC(CC)C(=O)O (configuration not stated)
inactive: [1] | [2] | [3] | [4] | [5] | [6] | [7] | [8] | [9] | [10] | [11] | [12] | [13] | [14] | [15] | [16]

N=C(N)c1ccc(OCCCCCOc2ccc(C(=N)N)cc2)cc1
inactive: [1] | [2] | [4] | [5] | [17] | [9] | [18] | [10] | [11] | [12] | [16]
active: [3] 113 µM | [6] 65.2 µM | [7] 101 µM | [8] 57.2 µM | [13] 59 µM | [14] 36.6 µM | [19] 87.5 µM

CCCCCCc1ccc(N)cc1
active: [14] 5.73 µM
inactive: [1] | [2] | [3] | [4] | [6] | [20] | [7] | [8] | [17] | [9] | [18] | [10] | [11] | [12] | [13] | [16] | [19]

O=C(NO)c1ccccc1
inactive: [1] | [2] | [3] | [4] | [5] | [6] | [7] | [8] | [9] | [18] | [10] | [11] | [12] | [13] | [16] | [19]
active: [13] 76.7 µM | [14] 18.9 µM [middle of 4 runs] | [15] 75.5 µM [middle of 4 runs] | [16] 27.5 µM and 26.7 µM

FC1(F)C=CC(F)(F)C1(F)F
inactive: [1] | [2] | [3] | [4] | [6] | [20] | [7] | [8] | [17] | [9] | [18] | [10] | [11] | [12] | [13] | [14] | [19]

CCC1CO1 (configuration not stated)
inactive: [1] | [2] | [3] | [4] | [5] | [6] | [8] | [17] | [9] | [10] | [12] | [13] | [14] | [15] | [16] | [19]

CCOC(OCC)C(=O)c1ccccc1
active: [8] 36.8 µM
inactive: [1] | [2] | [3] | [4] | [5] | [6] | [20] | [9] | [18] | [10] | [12] | [13] | [14] | [15] | [16] | [19]
